We go through 27 molecules from PubChem BioAssay (NCATS).

Several values for one entry are separate records, joined by “and”; a condition that tells them apart may be missing. Identical values can stand only once. Records with an inconclusive call do not appear. Values without a mark were called inactive. Activity calls are given as the source filed them. Calls come from the whole dose curve; as a rule, active = well fitted curve in the direction sought with a large enough effect; inconclusive = small, poorly fitted or top-dose-only effect, or another doubt; inactive = no such curve, though single readings can be large; an effect the other way counts as inactive or inconclusive.

Test [1] has as its target Cellular tumor antigen p53 (Homo sapiens) (UniProt P04637). The experiment in a line: Primary qHTS for small molecule compounds that upregulate eGFP-tagged delta133p53alpha (in N-terminal) cells. (AID 2060322).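 For activation: series mostly up to about 56 µM; 0% = DMSO vehicle and 100% = reference activator.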 Note: nearly all actives have a fitted effect of over 75% in size. Note: potency is the fitted concentration of half-maximal effect. As to conditions: NCI-H358 eGFP-delta133p53alpha fluorescence, 24 h; activation: hits give high values. The essentials: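 NCI-H358 cells pre-induced 24 h with 10 ng/ml doxycycline to express N-terminal eGFP-delta133p53alpha, then dosed 24 h at 37C without doxycycline; fixed, Hoechst-stained, GFP intensity by laser scanning cytometry, normalized to DMSO (0%) and 57.5 uM 5-azacytidine (100%).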

The target of test [2] is Aldehyde dehydrogenase, mitochondrial (Homo sapiens) (UniProt P05091). The experiment in a line: qHTS for Inhibitors of the Aldehyde Dehydrogenase Family (ALDH2) Primary screen (AID 2061308).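 Note: plate controls were vehicle for no effect and reference inhibitor for full effect; nearly all actives have a fitted effect of over 55% in size.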
In test [3] the target is Retinaldehyde dehydrogenase 3 (Homo sapiens) (UniProt P47895). The experiment in a line: qHTS for Inhibitors of the Aldehyde Dehydrogenase Family (ALDH1A3) Primary screen (AID 2061315).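 Note: plate controls were DMSO vehicle for no effect and reference inhibitor for full effect.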 A general note: qHTS replaces the single test concentration by a dilution series.

Chain of Cellular tumor antigen p53 (Homo sapiens) (P04637 whole entry, looked up): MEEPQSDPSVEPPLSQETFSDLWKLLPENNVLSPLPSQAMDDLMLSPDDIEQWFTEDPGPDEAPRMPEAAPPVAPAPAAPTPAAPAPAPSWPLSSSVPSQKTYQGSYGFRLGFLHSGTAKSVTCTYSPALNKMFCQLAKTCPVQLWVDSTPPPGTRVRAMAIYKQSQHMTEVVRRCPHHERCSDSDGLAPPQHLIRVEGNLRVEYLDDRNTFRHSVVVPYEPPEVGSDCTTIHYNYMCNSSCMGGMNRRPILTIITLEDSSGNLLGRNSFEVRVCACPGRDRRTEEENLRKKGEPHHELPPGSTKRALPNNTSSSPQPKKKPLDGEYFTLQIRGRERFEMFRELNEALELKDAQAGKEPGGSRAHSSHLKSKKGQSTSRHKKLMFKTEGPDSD

`CCOC(=O)c1ncn2c1CN(C)C(=O)c1c(I)cccc1-2`: in test [1], the activation is 7.67%. In addition, the Potency result in test [2] and in test [3] was “inactive” each time.

On to `CN1C[C@@H]2CN(c3ccc(-c4ccccc4)nn3)C[C@@H]2C1`, for which, in test [1], the activation was 14.3%. The Potency entry in test [2] and in test [3] was “inactive” throughout.

For `C/C=C(\C)C(=O)OC1CC2C(CC=C3CC(OC4CC(OC)C(OC5CC(OC)C(OC6CC(OC)C(OC7CC(OC)C(O)C(C)O7)C(C)O6)C(C)O5)C(C)O4)CCC32C)C2(O)CCC(C(C)=O)C12C` (stereo unspecified), the activation in test [1] was -6.11%. Besides, the Potency entry in test [2] and in test [3] was “inactive” throughout.

In the case of `COc1cc2c(cc1OC)[C@@]13CCN4CC5=CCO[C@H]6CC(=O)N2[C@H]1[C@H]6[C@H]5C[C@H]43`, the activation in test [1] is -22.1%. For the same molecule, the Potency entry in test [2] and in test [3] was “inactive” throughout.

For the molecule `CCN1CC2(COC)C3[C@@H](OC)C4C1C3(C1C[C@]3(O)[C@H](OC(=O)c5ccccc5)C1[C@]4(OC(C)=O)[C@@H](O)[C@@H]3OC)[C@H](OC)C[C@H]2O` (stereo partly specified), the activation in test [1] is 8.33%. For the same molecule, the Potency result in test [2] and in test [3] was “inactive” throughout.

In the case of `Cc1cccc(NC(=O)c2ccc(C(F)(F)F)cc2C(=O)O)n1`, the activation in test [1] is 1%. The Potency result in test [2] and in test [3] was “inactive” in each case.

Take `C=CCN1C[C@H](C)N([C@H](c2ccc(C(=O)N(CC)CC)cc2)c2cccc(OC)c2)C[C@H]1C`: the activation in test [1] was -16.4% and -0.333%. In addition, the activity change, negative = inhibition is -7.89% [at 11.2 µM] in test [2] and 6.9% [at 11.2 µM] in test [3].

With `COC(=O)[C@@]12C(=O)C(C)C(=O)[C@]1(C)C(C)=C[C@H]1[C@]3(C=O)CC[C@H](OC(C)=O)C(C)(C)[C@H]3CC[C@@]12C` (stereo partly specified), the activation in test [1] is 19.1%. Moreover, the Potency entry in test [2] and in test [3] was “inactive” throughout.

Take `C[C@H]1C(=O)O[C@H]2[C@H](O)[C@]34C5OC(=O)[C@]3(O[C@@H]3OC(=O)[C@H](O)C34[C@H](C(C)(C)C)[C@H]5O)C12O` (stereo partly specified): the activation in test [1] was -12.2%. Further, the Potency result in test [2] and in test [3] was “inactive” in each case.

As for `CCCC[N+]1(C)[C@@H]2CC(OC(=O)[C@H](CO)c3ccccc3)C[C@H]1[C@@H]1O[C@@H]12` (stereo partly specified), the activation in test [1] was -28.8% and -9.82%. Besides, the Potency result in test [2] and in test [3] was “inactive” in each case.

Consider `C=CC(C)(C)c1[nH]c2cccc3c2c1C[C@@H]1[C@@H]3[C@@H](OC(C)=O)[C@H](C)CN1C`, for which, in test [1], the activation was 1.53%. Moreover, the Potency result in test [2] and in test [3] was “inactive” each time.

On to `CC(C)[C@H](NC(=O)c1nn(Cc2ccc(F)cc2)c2ccccc12)C(N)=O`, for which the activation in test [1] is -6.68%. Also, the Potency entry in test [2] and in test [3] was “inactive” each time.

With `C=C1[C@@H]2CC[C@@]3(C)[C@H](c4ccoc4)OC(=O)C[C@]13O[C@H]1CC(=O)C(C)(C)[C@H](C(OC(C)=O)C(=O)OC)[C@]12C` (stereo partly specified), in test [1], the activation was -8.4%. The Potency result in test [2] and in test [3] was “inactive” in each case.

In the case of `CC(C)(C)c1cc(C(C)(C)C)c2c(c1)C(O)(C(F)(F)F)C(=O)O2` (stereo unspecified), in test [1], the activation is 23.2%. The Potency result in test [2] and in test [3] was “inactive” each time.

For the molecule `CCC1NC(=O)C2C(Cl)C(Cl)CN2C(=O)C(C(C)O)NC(=O)CC(c2ccccc2)NC(=O)C(CO)NC1=O` (stereo unspecified), the activation in test [1] was 8.93%. The Potency entry in test [2] and in test [3] was “inactive” in each case.

`N#CC(O[C@@H]1O[C@H](CO)[C@@H](O)[C@H](O)[C@H]1O)c1ccccc1` (stereo partly specified): in test [1], the activation is 13%. Moreover, the Potency entry in test [2] and in test [3] was “inactive” throughout.

`COC[C@]12CN(C)C3C4[C@H](OC)[C@H]1C3(C(OC)C[C@H]2O)[C@H]1C[C@@]2(O)[C@H](OC(=O)c3ccccc3)[C@@H]1[C@]4(O)[C@@H](O)[C@@H]2OC` (stereo partly specified): the activation in test [1] is -0.333%. Also, the Potency entry in test [2] and in test [3] was “inactive” throughout.

With `C=C[C@H]1CN2CCC1C[C@H]2[C@H](O)c1ccnc2ccccc12` (stereo partly specified), in test [1], the activation was -2.33%. Moreover, the Potency entry in test [2] and in test [3] was “inactive” throughout.

Turning to `C[C@@](O)(COc1ccc(C#N)cc1)C(=O)Nc1ccc(C#N)c(C(F)(F)F)c1`, the activation in test [1] is -6.21%. Besides, the Potency entry in test [2] and in test [3] was “inactive” throughout.

Take `C[C@]12CC[C@@H](O)C[C@H]1CC[C@@H]1[C@@H]2CC[C@]2(C)C(=O)CC[C@@H]12`: the activation in test [1] is 3.67%. For the same molecule, the Potency result in test [2] and in test [3] was “inactive” throughout.

As to `CN1C(=O)C(Cc2ccc3ccccc3c2)N=C(c2ccc(O)cc2)c2cc(Cl)ccc21` (stereo unspecified), in test [1], the activation is 10.3%. Moreover, the Potency entry in test [2] and in test [3] was “inactive” throughout.

With `CCC(C)(O)C1(C(=O)O)COC(=O)C1` (stereo unspecified), in test [1], the activation is 6.25%. For the same molecule, the Potency result in test [2] and in test [3] was “inactive” throughout.

With `CO[C@@H]1[C@@H](O)[C@@H](O[C@H]2CC[C@]3(C=O)C4CC[C@]5(C)[C@@H](C6=CC(=O)OC6)CC[C@]5(O)[C@@H]4CC[C@H]3C2)O[C@@H](C)[C@H]1O[C@@H]1O[C@H](CO[C@@H]2O[C@H](CO)[C@@H](O)[C@H](O)[C@H]2O)[C@@H](O)[C@H](O)[C@H]1O` (stereo partly specified), the activation in test [1] was -9.92%. Besides, the Potency result in test [2] and in test [3] was “inactive” in each case.

For `C[C@@H]1CCC2[C@@H](C)C(=O)OC3O[C@@]4(C)CCC1[C@]32OO4` (stereo partly specified), in test [1], the activation is 37.5%. Also, the Potency result in test [2] and in test [3] was “inactive” throughout.

As for `CC[C@H]1CN2CC[C@H]1C[C@H]2[C@H](O)c1ccnc2ccc(OC)cc12`, the activation in test [1] is 7.14%. For the same molecule, the Potency entry in test [2] and in test [3] was “inactive” each time.

On to `CC1=C[C@H]2O[C@@H]3[C@H](O)[C@@H](O)[C@](C)([C@@]2(CO)C[C@@H]1O)[C@]31CO1`, for which the Potency in test [1] was 7.57 µM (active). The Potency result in test [2] and in test [3] was “inactive” throughout.

For the molecule `CC(=O)OC1CC(O)C(C)(C)C2CC(OC(C)=O)C3(C)C(CCC4(C)C(c5ccoc5)C(=O)C5OC543)C12C` (stereo unspecified), in test [1], the activation was -13%. In addition, the Potency entry in test [2] and in test [3] was “inactive” throughout.
